Only some compounds are listed: those with a hit (about 6% of all), similar ones and a draw of the others.
CRE Fsk mod = modulators of forskolin-stimulated CRE signaling in CHO cells | actives 2.5% (n = 71,000) | Potency, µM (series often up to 38.2 µM), for the others: at the highest dose activity change, negative = inhibition, hits mostly activators | CHO CRE-bla reporter (cAMP response element driving beta-lactamase), forskolin EC10, beta-lactamase ratio; active means well fitted activation curve with a large enough effect in the signal ratio, with a control signal flat, not every such curve was filed as active; inconclusive means small, poorly fitted or top-dose-only effect, or effect the other way, or a change in a side signal; the % refers to the signal ratio; further: % of control where 0% means no effect
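The 460nm/530nm emission ratio after CCF4 loading defined %Activity, from which AC50 values were obtained. CRE-bla CHO cells received compound dilution series together with an EC10 level of NKH 477 for 3 hours at 37 degrees Celsius.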
ERK AVP inh = blocks ERK signaling stimulated by vasopressin | HEK293-V1b, vasopressin-stimulated pERK AlphaScreen | Potency, µM (titrated, usually from 57.5 µM), for inactives: at the highest dose activity, negative = inhibition, most hits filed as inhibitors | actives 0.99% (n = 72,000); further: on the % scale 0 is the no-effect control and ±100 the full control effect; nearly all actives have a fitted effect of over 55% in size
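Phosphorylated ERK1/2 detected via AlphaScreen bead proximity in lysates of V1b-expressing HEK293 cells given 25 nM vasopressin for 5 min after 30 min compound exposure (37 °C). AC50 from Hill equation; basal DMSO 0%, vasopressin 100%.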
TSHR agonist = activates the human thyroid stimulating hormone receptor. P16473. HEK293-CNG-TSHR cells (CNG channel as cAMP sensor), membrane potential dye, cAMP. Potency, µM (titrated, usually from 57.1 µM), inactives show top-dose activation, usual class: activators. actives 0.48% (n = 73,000). AID 926; active means well fitted activation curve with a large enough effect in the main read-out, with a control signal flat, not every such curve was filed as active; inconclusive means small, poorly fitted or top-dose-only effect, or a change in a side signal; inactive means no such curve, though single readings can be large or run the other way; % of control where 0% means no effect;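 further: the control signal comes from parental cells without the receptor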
Target sequence (P16473 whole entry, looked up): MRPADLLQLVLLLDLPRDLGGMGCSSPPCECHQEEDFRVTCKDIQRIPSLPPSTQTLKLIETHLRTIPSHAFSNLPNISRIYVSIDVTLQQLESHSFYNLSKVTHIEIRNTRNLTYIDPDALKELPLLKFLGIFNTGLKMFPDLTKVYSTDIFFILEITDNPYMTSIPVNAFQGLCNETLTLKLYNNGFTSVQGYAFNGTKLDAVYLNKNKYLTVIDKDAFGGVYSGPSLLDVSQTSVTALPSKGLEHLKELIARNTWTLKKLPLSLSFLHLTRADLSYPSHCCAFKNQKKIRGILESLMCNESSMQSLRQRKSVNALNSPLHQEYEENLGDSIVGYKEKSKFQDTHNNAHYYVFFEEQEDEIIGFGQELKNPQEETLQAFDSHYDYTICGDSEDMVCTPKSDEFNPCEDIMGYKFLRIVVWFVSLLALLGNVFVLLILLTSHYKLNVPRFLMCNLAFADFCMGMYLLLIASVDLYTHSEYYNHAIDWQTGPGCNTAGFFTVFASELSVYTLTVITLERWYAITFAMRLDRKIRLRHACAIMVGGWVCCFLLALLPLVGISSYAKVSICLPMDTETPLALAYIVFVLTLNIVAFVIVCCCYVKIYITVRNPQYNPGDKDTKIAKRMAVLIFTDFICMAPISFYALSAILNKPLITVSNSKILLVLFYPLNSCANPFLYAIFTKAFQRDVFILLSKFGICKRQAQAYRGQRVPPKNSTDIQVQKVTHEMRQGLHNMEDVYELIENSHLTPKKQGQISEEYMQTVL
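HEK 293 cells stably expressing TSHR and a modified CNG channel, with CNG-only parental cells as counterscreen, were preloaded 60 min at room temperature with membrane potential dye containing 100 uM RO 20-1724. Compound exposure was 30 min, and depolarization was read as fluorescence at 590 nm.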
HEK293 cAMP cs = parental HEK293 cAMP activation (counter-screen); parental HEK293 CNG cAMP sensor, membrane potential fluorescence; actives 2.5% (n = 73,000); Potency, µM (series often up to 57.1 µM), without a hit: top-dose activation, hits mostly activators; further: % of control where 0% means no effect; nearly all actives have a fitted effect of over 55% in size
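Parental HEK 293 cells stably expressing a cAMP-gated CNG channel were loaded with membrane potential dye containing 100 uM RO 20-1724 for 60 min. Compound added for 30 min; depolarization read as fluorescence intensity at 590 nm.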
Numbers without * were called inactive; u = inconclusive; x = no result given; ! = not active in a repeat; [ ] = remark or other dose. Unless noted, the call rests on the fitted dose curve; in most records, active means well fitted curve in the direction sought with a large enough effect; inconclusive means small, poorly fitted or top-dose-only effect, or another doubt; inactive means no such curve, though single readings can be large; an effect the other way counts as inactive or inconclusive. Potency means the concentration at half of the fitted maximal effect.

SMILES	CRE Fsk mod	ERK AVP inh	TSHR agonist	HEK293 cAMP cs
CC(C)C(c1nnnn1C1CCCC1)N1CCCc2ccccc21 (centres undefined)	-2%	2%	x	26%
CCOC(=O)C1CCN(c2ncnc3c2oc2ccccc23)CC1	u	6%	u	25µM*
COc1ccc(O[C@H]2C=C[C@@H](c3ccccc3)O[C@H]2COC(=O)CC/C(C)=N\O[C@@H](C)c2cc(-c3c(C)cc(C)cc3C)no2)cc1	x	6%[11.5 µM]	10%[11.4 µM]	1%[11.4 µM]
CC[C@@H](Nc1ncnc2nc[nH]c12)C(=O)O	-1%[7.6 µM]	10%[11.5 µM]	3%[11.4 µM]	-3%[11.4 µM]
COCCn1c(=O)cnc2cnc(OC)nc21	10%	-20%	4%	11%[2.29 µM]
CCNc1ncc2nc(-c3cc(F)cc(F)c3)c(=O)n(CCOC)c2n1	u	5%	3%	10%
O=C(Nc1ccc2ccccc2c1)[C@H]1C[C@@H]1[C@H](NP(=O)(c1ccccc1)c1ccccc1)c1ccccc1	-10%	-13%	-6%	8%
O=C(Nc1nc(-c2ccccc2)cs1)c1cccs1	-10%	16µM*	u	u
O=[N+]([O-])c1ccc(C2=Nn3c(nnc3-c3ccc(Cl)cc3)SC2)o1	9%[7.6 µM]	16%[11.5 µM]	-4%[11.4 µM]	-24%[11.4 µM]
CCC(C)NC(=O)c1cnn2c(C)c3c(nc12)CCCC3 (centres undefined)	13µM*	-20%	x	22%
CCOn1c(=O)c(-c2cc3ccccc3o2)[n+]([O-])c2ccccc21	3%	u	-23%	-19%
ON=C1CCCCC1	-5%	-9%	u	-29%
COc1ccc(-c2nnc(SCc3nnc(-c4ccccc4)o3)n2-c2ccccc2)cc1	u	-15%	19%[11.4 µM]	10%[11.4 µM]
C#CCCCO/N=C1/C[C@@H](O)[C@@H](O)[C@@H]2[C@@H]3C(=O)N(Cc4ccc5c(c4)OCO5)C(=O)[C@H]3CC[C@@H]12	x	21%[11.5 µM]	18%[11.4 µM]	6%[11.4 µM]
Cc1c(Cl)cc(C(C)(C)C)c(O)c1Cc1c(C)c(Cl)cc(C(C)(C)C)c1O	-18%[7.6 µM]	-3%[11.5 µM]	11%[11.4 µM]	2%[11.4 µM]
O=C(Nc1nc(-c2ccc(Cl)s2)cs1)c1cccs1	1%	10µM*	u	25µM*
CCn1c(SCC(=O)c2ccc(Cl)cc2)nnc1-c1ccoc1C	-8%	u	u	25µM*
Cc1cc(C)c2nc(-c3ccccn3)cc(C(=O)NCc3ccco3)c2c1	u	-16%	u	25µM*
COc1ccc(C(=O)N2CCCc3ccccc32)cc1	-5%	-18%	u	u
COc1ccc(CCn2c(-c3ccco3)nc3ccccc3c2=O)cc1OC	u	10µM*	u	u
C[C@@]12C[C@H](O)[C@@H]3[C@H](CCC4=CC(=O)CC[C@]43C)[C@H]1CC[C@@H]2c1csc(N)n1	0%[7.6 µM]	0%[11.5 µM]	-1%[11.4 µM]	11%[11.4 µM]
O=C(CSc1nc2ccccc2o1)Nc1nc2c(s1)CCCC2	-13%	-28%	u	32µM*
COc1ccc(S(=O)(=O)N2CCCCC2)cc1C(C)C	-12%	-9%	u	32µM*
O=C(Nc1cccc(Br)c1)c1cc2ccccc2o1	-6%	u	u	25µM*
CCOC(=O)c1c(NC(=O)CSc2n[nH]c(-c3ccco3)n2)sc(C)c1C	0.063µM*	-30%	30%	14%
SMILES	CRE Fsk mod	ERK AVP inh	TSHR agonist	HEK293 cAMP cs
COc1cc(C(=O)Nc2c(-c3ccccn3)c(=O)c3ccccc3n2C)cc(OC)c1OC	0.16µM*	-5%	6%	7%
O=C(OCC(=O)N1CCCCC1)c1cc2ccccc2cc1O	0%	u	1%	12%
Cn1c(=O)c(-c2ccc(Cl)cc2)nc2cnc(OCc3ccccc3)nc21	u	0%	5%	-5%
COc1ccc(CNC(=O)CS(=O)Cc2nc(-c3ccccc3C)oc2C)cc1 (centres undefined)	-10%	20µM*	13%	28%
COc1ccccc1OCCSc1nc2ccccc2c(=O)[nH]1	10µM*	-6%	16%	9%
CCn1c(=O)c(C)nn2c3ccccc3nc12	13µM*	-23%	-5%	4%
O=c1c(CCc2ccccc2)nc2cnc(Oc3ccccc3)nc2n1C[C@H]1CCCO1	13µM*	53%	u	u
Cc1noc(C)c1CSCC(=O)N1CCN(c2ccc(F)cc2)CC1	0%	14%	u	u
O=C(COC(=O)CCOc1ccccc1)NCc1ccco1	-10%	-18%	-3%	-4%
COC(=O)C1=C(C)N(Cc2ccccc2)C2=C3C(=O)CCCC3[C@@](O)(C(=O)OC)C(=O)N2C1c1ccccc1 (some centres undefined)	x	-10%[11.5 µM]	2%[11.4 µM]	0%[11.4 µM]
COCCn1c(=N)c(C(=O)NCCc2ccccc2)cc2c(=O)n3cccc(C)c3nc21	u	-9%	3%	1%
O=C(CSc1nc2ccccc2[nH]1)N1CCN(c2ccc(F)cc2)CC1	u	25µM*	18%	24%
Fc1ccc(Nc2ncnc3ccc(-c4ccoc4)cc23)cc1	-9%	-6%	u	13µM*
C=CCn1c(SCc2ccc(Cl)cc2)nc2c1c(=O)[nH]c(=O)n2C	10µM*	0%	27%	23%
COc1ccc2c(c1)C(=O)N(c1ccccc1OC)C(=O)C2(C)C	3.2µM*	-3%	0%	-4%
COc1ccc(CNc2n[nH]c(NCc3ccc(OC)c(OC)c3)n2)cc1OC	-3%	4%	2%	2%
COCCNC(=O)c1c(N)n(-c2cccc(C)c2)c2nc3ccccc3nc12	10µM*	9%	-3%	4%
CC(=O)NCCNc1nc(-c2ccc(N(C)C)cc2)nc2ccccc12	u	-24%	u	-57%
CC(=O)OC1CC[C@]2(C)C(CC(OC(C)=O)[C@@]3(C)C4=CC(=O)OC(c5ccoc5)[C@]4(C)CCC23)C1(C)C (some centres undefined)	x	-11%	x	x
CCCCNC(=O)c1sc2nc(C)cc(COC)c2c1-n1cccc1	24%	2%	u	16µM*
Cc1noc(C)c1CSc1nc2ccccc2c(=O)n1-c1ccccc1	10µM*	u	u	10µM*
c1ccc(-c2nc(-c3ccncc3)no2)cc1	1%	-1%	2%	5%
COc1ccccc1N1CCN(CCCNc2cc(=O)n(C)c(=O)n2C)CC1	-7%	38%	u	13µM*!
COc1ccc2c(=O)c(C(=O)NCCc3ccc(OC)c(OC)c3)c[nH]c2c1	13µM*	-16%	15%	-9%
CCCC(c1nnnn1Cc1ccc(OC)cc1)N1CCN(c2ccccc2OC)CC1 (centres undefined)	1%	6%	u	25µM*
COc1cc(-c2nnc(SCC(=O)c3cc(C)n(CC4CCCO4)c3C)o2)cc(OC)c1OC (centres undefined)	4µM*	-9%	18%	5%

Compound activity as filed in PubChem.
